Measurements: the supplement of paper PMC7411054
Structures can show the parent of a compound that is named as a salt.

Tests used:
Settings in all cases: treatment time: 24 h
A549-ACTB-RAB5A [1] = experiment: lowest phenotypically active concentration; higher = less potent
Summary of the method: (§1)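 Live-cell features were measured per well and normalised to solvent control wells after fifteen gene-edited A549, HepG2 and WPMY1 reporter lines had been treated for 24 h at 0.3, 1, 3 or 9 µM in four wells each. A condition was deviating when ≥3 of 4 wells sat beyond the 95th percentile of control Euclidean distances. It was reproducible when the median replicate Pearson correlation exceeded the 95th percentile of non-replicates. Phenotypic activity demanded both.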

A549-GM130-SQSTM1 [2] = experiment: as above
Summary of the method: as §1

A549-ACTB-RAB5A [3] = experiment: phenotypically active (imaging signature differs from DMSO and reproducible) at any of 0.3-9 uM (binary (1 = active, 0 = inactive)); higher = active
Summary of the method: as §1

A549-CANX-COX4 = experiment: as above
Summary of the method: as §1

A549-GM130-SQSTM1 [4] = experiment: as above
Summary of the method: as §1

A549-TP53BP1-CLTA = experiment: as above
Summary of the method: as §1

A549-TUBA1B-RELA = experiment: as above
Summary of the method: as §1

HepG2-ACTB-RAB5A [5] = experiment: as above
Summary of the method: as §1

HepG2-CANX-COX4 = experiment: as above
Summary of the method: as §1

HepG2-GM130-SQSTM1 = experiment: as above
Summary of the method: as §1

HepG2-TP53BP1-CLTA = experiment: as above
Summary of the method: as §1

HepG2-TUBA1B-RELA = experiment: as above
Summary of the method: as §1

WPMY1-ACTB-RAB5A [6] = experiment: as above
Summary of the method: as §1

WPMY1-CANX-COX4 = experiment: as above
Summary of the method: as §1

WPMY1-GM130-SQSTM1 [7] = experiment: as above
Summary of the method: as §1

WPMY1-TP53BP1-CLTA = experiment: as above
Summary of the method: as §1

WPMY1-TUBA1B-RELA = experiment: as above
Summary of the method: as §1

WPMY1-ACTB-RAB5A [8] = experiment: lowest phenotypically active concentration; higher = less potent
Summary of the method: as §1

WPMY1-GM130-SQSTM1 [9] = experiment: as above
Summary of the method: as §1

HepG2-ACTB-RAB5A [10] = experiment: as above
Summary of the method: as §1

| SMILES | lowest phenotypically active concentration (A549-ACTB-RAB5A [1]) [µM] | lowest phenotypically active concentration (A549-GM130-SQSTM1 [2]) [µM] | phenotypically active (A549-ACTB-RAB5A [3]) | phenotypically active (A549-CANX-COX4) | phenotypically active (A549-GM130-SQSTM1 [4]) | phenotypically active (A549-TP53BP1-CLTA) | phenotypically active (A549-TUBA1B-RELA) | phenotypically active (HepG2-ACTB-RAB5A [5]) | phenotypically active (HepG2-CANX-COX4) | phenotypically active (HepG2-GM130-SQSTM1) | phenotypically active (HepG2-TP53BP1-CLTA) | phenotypically active (HepG2-TUBA1B-RELA) | phenotypically active (WPMY1-ACTB-RAB5A [6]) | phenotypically active (WPMY1-CANX-COX4) | phenotypically active (WPMY1-GM130-SQSTM1 [7]) | phenotypically active (WPMY1-TP53BP1-CLTA) | phenotypically active (WPMY1-TUBA1B-RELA) | lowest phenotypically active concentration (WPMY1-ACTB-RAB5A [8]) [µM] | lowest phenotypically active concentration (WPMY1-GM130-SQSTM1 [9]) [µM] | lowest phenotypically active concentration (HepG2-ACTB-RAB5A [10]) [µM] |
| --- | --- | --- | --- | --- | --- | --- | --- | --- | --- | --- | --- | --- | --- | --- | --- | --- | --- | --- | --- | --- |
| Nc1ncnc2c1c(-c1ccc(Oc3ccccc3)cc1)nn2C1CCCC1 | 9 | 9 | 1 (active) | 0 (inactive) | 1 (active) | 0 (inactive) | 1 (active) | 0 (inactive) | 0 (inactive) | 0 (inactive) | 0 (inactive) | 0 (inactive) | 0 (inactive) | 0 (inactive) | 0 (inactive) | 1 (active) | 0 (inactive) | – | – | – |
| COc1ccccc1C(=O)Nc1cc2c(cc1N1CCCC1)n(C)c(=O)n2C | 9 | 9 | 1 (active) | 0 (inactive) | 1 (active) | 0 (inactive) | 0 (inactive) | 0 (inactive) | 0 (inactive) | 0 (inactive) | 0 (inactive) | 0 (inactive) | 1 (active) | 0 (inactive) | 1 (active) | 0 (inactive) | 0 (inactive) | 9 | 9 | – |
| O=C(CCCCCCC(=O)NO)NO | 9 | – | 1 (active) | 0 (inactive) | 0 (inactive) | 0 (inactive) | 0 (inactive) | 1 (active) | 0 (inactive) | 0 (inactive) | 0 (inactive) | 0 (inactive) | 0 (inactive) | 0 (inactive) | 0 (inactive) | 0 (inactive) | 0 (inactive) | – | – | 9 |
| O=C(Nc1ccncc1)c1cc([N+](=O)[O-])ccc1Cl | 3 | – | 1 (active) | 0 (inactive) | 0 (inactive) | 1 (active) | 1 (active) | 1 (active) | 1 (active) | 1 (active) | 1 (active) | 1 (active) | 0 (inactive) | 1 (active) | 1 (active) | 0 (inactive) | 1 (active) | – | 9 | 9 |
| CCc1nc(-c2cccc(C)c2)c(-c2ccnc(NC(=O)c3ccccc3)c2)s1 | 9 | 9 | 1 (active) | 0 (inactive) | 1 (active) | 0 (inactive) | 0 (inactive) | 1 (active) | 1 (active) | 1 (active) | 1 (active) | 1 (active) | 1 (active) | 0 (inactive) | 0 (inactive) | 0 (inactive) | 1 (active) | 9 | – | 9 |
| CC(C)(C)c1ccc(C(O)CCCN2CCC(C(O)(c3ccccc3)c3ccccc3)CC2)cc1 (centres undefined) [terfenadine] | 9 | 3 | 1 (active) | 0 (inactive) | 1 (active) | 0 (inactive) | 0 (inactive) | 1 (active) | 0 (inactive) | 0 (inactive) | 0 (inactive) | 1 (active) | 0 (inactive) | 0 (inactive) | 1 (active) | 0 (inactive) | 1 (active) | – | 3 | 3 |
| COc1cc2c(cc1OC)-c1c/c(=N/c3c(C)cc(C)cc3C)n(C)c(=O)n1CC2 [Trequinsin hydrochloride] | 9 | 9 | 1 (active) | 0 (inactive) | 1 (active) | 0 (inactive) | 0 (inactive) | 1 (active) | 1 (active) | 0 (inactive) | 0 (inactive) | 0 (inactive) | 1 (active) | 1 (active) | 1 (active) | 1 (active) | 1 (active) | 9 | 9 | 9 |
| O=S(=O)(c1cccc2cnccc12)N1CCNCC1 | 3 | – | 1 (active) | 0 (inactive) | 0 (inactive) | 1 (active) | 1 (active) | 1 (active) | 1 (active) | 1 (active) | 1 (active) | 1 (active) | 1 (active) | 1 (active) | 1 (active) | 1 (active) | 1 (active) | 9 | 9 | 9 |
| COc1ccc(CCc2nc3cc(-c4c(C)noc4C)ccc3n2C[C@H](C)N2CCOCC2)cc1Cl | 3 | – | 1 (active) | 0 (inactive) | 0 (inactive) | 0 (inactive) | 0 (inactive) | 1 (active) | 1 (active) | 1 (active) | 1 (active) | 1 (active) | 1 (active) | 0 (inactive) | 1 (active) | 0 (inactive) | 1 (active) | 9 | 9 | 3 |
| CN1c2ccc([N+](=O)[O-])cc2N=C(c2ccc(C(=O)O)cc2)c2cc3c(cc21)C(C)(C)CCC3(C)C | 9 | 9 | 1 (active) | 0 (inactive) | 1 (active) | 0 (inactive) | 1 (active) | 0 (inactive) | 0 (inactive) | 0 (inactive) | 0 (inactive) | 1 (active) | 0 (inactive) | 0 (inactive) | 0 (inactive) | 0 (inactive) | 0 (inactive) | – | – | – |
| Cc1ccc(O)c([C@H](CCN(C(C)C)C(C)C)c2ccccc2)c1 [Tolterodine L-tartrate] | 9 | 9 | 1 (active) | 0 (inactive) | 1 (active) | 0 (inactive) | 0 (inactive) | 0 (inactive) | 0 (inactive) | 0 (inactive) | 0 (inactive) | 0 (inactive) | 0 (inactive) | 0 (inactive) | 1 (active) | 0 (inactive) | 0 (inactive) | – | 9 | – |
| CC[C@H](CO)Nc1nc(Nc2cccc(-c3ccccn3)c2)c2ncn(C(C)C)c2n1 [(R)-DRF053 dihydrochloride] | 9 | 9 | 1 (active) | 0 (inactive) | 1 (active) | 0 (inactive) | 0 (inactive) | 1 (active) | 0 (inactive) | 1 (active) | 1 (active) | 1 (active) | 0 (inactive) | 1 (active) | 0 (inactive) | 0 (inactive) | 1 (active) | – | – | 9 |
| CNC(=O)c1cc(Oc2ccc(NC(=O)Nc3ccc(Cl)c(C(F)(F)F)c3)c(F)c2)ccn1 [regorafenib] | 9 | – | 1 (active) | 0 (inactive) | 0 (inactive) | 1 (active) | 0 (inactive) | 1 (active) | 1 (active) | 1 (active) | 1 (active) | 1 (active) | 0 (inactive) | 0 (inactive) | 0 (inactive) | 1 (active) | 0 (inactive) | – | – | 3 |
| Cc1ccc(S(=O)(=O)n2c(N)nc3ccccc32)cc1 | 9 | – | 1 (active) | 0 (inactive) | 0 (inactive) | 0 (inactive) | 0 (inactive) | 1 (active) | 0 (inactive) | 0 (inactive) | 0 (inactive) | 0 (inactive) | 0 (inactive) | 0 (inactive) | 0 (inactive) | 0 (inactive) | 0 (inactive) | – | – | 9 |
| N#Cc1ccc2ncnc(NCCc3ccccc3)c2c1 [Senexin A] | 3 | 3 | 1 (active) | 0 (inactive) | 1 (active) | 0 (inactive) | 0 (inactive) | 0 (inactive) | 1 (active) | 0 (inactive) | 0 (inactive) | 0 (inactive) | 1 (active) | 1 (active) | 0 (inactive) | 0 (inactive) | 1 (active) | 1 | – | – |
| CCC(=O)N1CCOc2c(cc(-c3ccc(OC)c(OC)c3)cc2OC[C@H]2CCCN(C)C2)C1 | 9 | – | 1 (active) | 0 (inactive) | 0 (inactive) | 0 (inactive) | 1 (active) | 1 (active) | 1 (active) | 0 (inactive) | 0 (inactive) | 1 (active) | 0 (inactive) | 1 (active) | 0 (inactive) | 0 (inactive) | 0 (inactive) | – | – | 9 |
| O=S(=O)(c1ccccc1)N(CC(F)(F)F)c1ccc(C(O)(C(F)(F)F)C(F)(F)F)cc1 | – | 9 | 0 (inactive) | 0 (inactive) | 1 (active) | 0 (inactive) | 0 (inactive) | 0 (inactive) | 0 (inactive) | 0 (inactive) | 0 (inactive) | 0 (inactive) | 0 (inactive) | 0 (inactive) | 0 (inactive) | 0 (inactive) | 0 (inactive) | – | – | – |
| Cc1nc2sccn2c(=O)c1CCN1CCC(=C(c2ccc(F)cc2)c2ccc(F)cc2)CC1 [Ritanserin] | 9 | – | 1 (active) | 0 (inactive) | 0 (inactive) | 0 (inactive) | 0 (inactive) | 0 (inactive) | 0 (inactive) | 1 (active) | 0 (inactive) | 1 (active) | 0 (inactive) | 0 (inactive) | 1 (active) | 0 (inactive) | 0 (inactive) | – | 9 | – |
| CC(C)NC[C@H](O)COc1cccc2ccccc12 [(S)-(-)-Propranolol hydrochloride] | – | 9 | 0 (inactive) | 0 (inactive) | 1 (active) | 0 (inactive) | 0 (inactive) | 0 (inactive) | 0 (inactive) | 0 (inactive) | 0 (inactive) | 0 (inactive) | 0 (inactive) | 0 (inactive) | 0 (inactive) | 0 (inactive) | 0 (inactive) | – | – | – |
| CCOC(=O)C1=C[C@]2(CC)CCCN3CCc4c(n1c1ccccc41)[C@@H]32 [Vinpocetine] | 9 | – | 1 (active) | 0 (inactive) | 0 (inactive) | 0 (inactive) | 0 (inactive) | 1 (active) | 0 (inactive) | 0 (inactive) | 0 (inactive) | 0 (inactive) | 0 (inactive) | 0 (inactive) | 1 (active) | 0 (inactive) | 0 (inactive) | – | 9 | 9 |
| C[C@@H]1CCN(C(=O)CC#N)C[C@@H]1N(C)c1ncnc2[nH]ccc12 | 9 | – | 1 (active) | 0 (inactive) | 0 (inactive) | 0 (inactive) | 0 (inactive) | 0 (inactive) | 1 (active) | 1 (active) | 1 (active) | 0 (inactive) | 0 (inactive) | 0 (inactive) | 0 (inactive) | 0 (inactive) | 0 (inactive) | – | – | – |
| CC[C@H](Nc1ncnc2[nH]cnc12)c1nc2cccc(F)c2c(=O)n1-c1ccccc1 [idelalisib] | 9 | – | 1 (active) | 0 (inactive) | 0 (inactive) | 0 (inactive) | 0 (inactive) | 0 (inactive) | 0 (inactive) | 0 (inactive) | 0 (inactive) | 0 (inactive) | 1 (active) | 0 (inactive) | 0 (inactive) | 0 (inactive) | 0 (inactive) | 9 | – | – |
